Compound activity: PubChem BioAssay, National Center for Advancing Translational Sciences (NCATS)
An excerpt weighted towards active compounds, which were near 1.1% of everything screened.
GLS inhibitor = inhibitors of human glutaminase (GLS); GLS enzymatic activity, qHTS titration; 410,000 tested, 0.21% active; Potency, µM (doses to about 45.5 µM), inactives show at the highest dose activity change, negative = inhibition, hits mostly inhibitors; AID 624170; O94925
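Two-point fluorescence kinetic (t0, 30 min RT) for hKGA; glutamate detected via glutamate oxidase–HRP–Amplex Red. Substrate: 1 mM L-glutamine solution; buffer 45 mM KH2PO4, pH 8.2.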
Tb PFK block = T. brucei PFK enzyme inhibition; T. brucei PFK, ADP-Glo luminescence; O15648; 330,000 tested, 0.17% active; Potency, µM (titrated, usually from 57.5 µM), inactives show at the highest dose activity, negative = inhibition, usual class: inhibitors; AID 485367;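 also: 0% = uninhibited 1x PFK enzyme wells and -100% = no-enzyme wells; nearly all actives have a fitted effect of over 60% in size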
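In TEA buffer at pH 8.0 with 5 mM MgCl2, enzyme (1.25 nM) converted F6P (0.5 mM) and ATP (0.1 mM) for 45 min at room temperature. ADP product was read by luciferase luminescence.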
Pin1 inhibitor = inhibitors of human Pin1. Potency, µM (doses to about 115 µM), for the others: at the top dose activity, negative = inhibition, actives largely listed as inhibitors. 390,000 tested, 0.009% active. Q13526. Pin1 FP peptide displacement, HiFluor488, 10 min. AID 504891; active = well fitted inhibition curve with a large enough effect in the polarisation, with a control signal flat, not every such curve was filed as active; inconclusive = small, poorly fitted or top-dose-only effect, or effect the other way, or a change in a side signal; inactive = no such curve, though single readings can be large or run the other way; the % refers to the polarisation
Target sequence (Q13526 whole entry, looked up): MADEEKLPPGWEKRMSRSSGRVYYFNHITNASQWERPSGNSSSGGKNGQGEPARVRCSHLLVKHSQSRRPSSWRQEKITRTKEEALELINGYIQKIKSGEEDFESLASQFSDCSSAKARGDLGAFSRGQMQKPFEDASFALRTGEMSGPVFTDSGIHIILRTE
Tb PGK inh = T. brucei PGK inhibition; P07378; PGK/GAPDH coupled, Kinase-Glo luminescence, 60 min; Potency, µM (top dose mostly 57.5 µM), for the others: at the highest dose activity change, negative = inhibition, usual class: inhibitors; 380,000 tested, 0.043% active; AID 602233; also: nearly all actives have a fitted effect of over 60% in size
Target sequence (P07378 whole entry, looked up): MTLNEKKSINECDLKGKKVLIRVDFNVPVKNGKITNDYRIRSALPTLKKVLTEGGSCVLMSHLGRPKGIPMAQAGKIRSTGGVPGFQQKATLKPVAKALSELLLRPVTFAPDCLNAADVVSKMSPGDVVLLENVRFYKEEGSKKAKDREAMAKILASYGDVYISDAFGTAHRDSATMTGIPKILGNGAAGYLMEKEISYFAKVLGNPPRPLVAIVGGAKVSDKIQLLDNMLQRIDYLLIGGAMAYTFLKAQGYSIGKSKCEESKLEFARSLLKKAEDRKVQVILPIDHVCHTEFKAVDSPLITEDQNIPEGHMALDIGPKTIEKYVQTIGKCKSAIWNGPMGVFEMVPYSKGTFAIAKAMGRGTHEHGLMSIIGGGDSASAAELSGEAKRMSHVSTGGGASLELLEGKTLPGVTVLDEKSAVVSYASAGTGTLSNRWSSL
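Recombinant glycosomal PGK reaction used 1,3-bisphosphoglycerate generated in-well by GAPDH (100nM final) in 100mM TEA pH 7.6, 5mM MgCl2, 0.01% Tween-20. After 60 minutes at room temperature, ATP was read by Kinase-Glo Plus luminescence end-point.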
VDR inhibitor = blocks the human vitamin D receptor; P11473; 400,000 tested, 0.93% active; VDR-SRC2-3 peptide fluorescence polarization, 2 h; Potency, µM, without a hit: max response, negative = inhibition, actives largely listed as inhibitors
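Two reagent solutions held at 4 deg C in the dark were dispensed, compounds pinned at 23 nl, and the mixture incubated 2 h at room temperature. Read-out: fluorescence polarization of VDR–SRC2-3 peptide binding.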
Active calls of the source: *; i = inactive; u = inconclusive; x = no result shown. Unless noted, calls follow the shape of the dose curve; as a rule, active = well fitted curve in the direction sought with a large enough effect; inconclusive = small, poorly fitted or top-dose-only effect, or another doubt; inactive = no such curve, though single readings can be large; an effect the other way counts as inactive or inconclusive. Unless noted, % is scaled to controls: 0 for no effect and ±100 for the full control effect; potency is read from the fitted curve at half-maximal effect.

SMILES | GLS inhibitor | Tb PFK block | Pin1 inhibitor | Tb PGK inh | VDR inhibitor
C=C1C(=O)C23C(O)C1CCC2C12CCCC(C)(COC(C)=O)C1C(O)C3(O)OC2 (stereo unspecified) | 17% | x | -1% | -10% | 25µM*
O=C(CC(Nc1ccc(Cl)cc1Cl)C(=O)O)c1ccccc1 (stereo unspecified) | 28% | 20% | -1% | -8% | 79µM*
O=C(CSc1nnc2[nH]c(=O)cc(-c3ccccc3)n12)Nc1cc(C(F)(F)F)ccc1Cl | 7% | x | 3% | 0% | 13%
Cc1ccc(C2C(C(=O)c3cc4ccccc4o3)=C(O)C(=O)N2c2cc(C)on2)cc1 (stereo unspecified) | -4% | -2% | -7% | -4% | 79µM*
CCOC(=O)c1cc(-c2ccccc2)n(-c2cccc(C(=O)Nc3cccc(SC)c3)c2)c1C | -24% | x | 30% | -2% | 26%
CCCCn1c(O)c(N=NC(=O)c2ccco2)c2ccccc21 | -24% | 3% | 1% | i | 50µM*
CC(CCC(=O)O)C1CCC2C3CC[C@H]4CC(O)CC[C@@]4(C)C3C=C[C@]12C (stereo partly specified) | x | x | x | x | 28µM*
O=C(/C=C/c1ccc[nH]1)c1ccccc1 | 7% | -6% | 25% | i | 79µM*
O=C1/C(=C/c2cccs2)Cc2ccccc21 | 2% | -1% | 5% | -15% | -9%
COc1ccc(NC(=O)c2cccs2)cn1 | u | 14% | -11% | i | 9%
COc1cc(C2NC(=O)c3ccccc3O2)cc(OC)c1OC (stereo unspecified) | -7% | 6% | -1% | -1% | -7%
CCCCN(C)C(=O)CN1C(=O)CCn2nc(-c3cn(C)c4ccccc34)cc21 | -14% | x | -12% | 6% | 21%
CC(C)(C)OC(=O)N[C@@H](Cc1ccccc1)c1nnc(S(=O)(=O)Cc2cccc(F)c2)o1 | -13% | -2% | -3% | -5% | 11µM*
Cc1cccc(OCCCn2c(CCNC(=O)C3CCCCC3)nc3ccccc32)c1 | -6% | x | u | -7% | -1%
CC1(C)[C@@H]2CC[C@]1(C)[C@@H](OC(=O)CSC#N)C2 | 7% | x | x | x | 50µM*
CCOC(=O)c1sc(=NC(=O)c2ccc(F)cc2)n(C)c1C | 3% | 0% | -1% | 0% | -10%
COCCNc1ncnc2ccc(-c3ccccc3OC)cc12 | x | x | x | x | -7%
Cn1cc(C(c2ccccc2OCC(=O)O)c2cn(C)c3ccccc23)c2ccccc21 | 14µM* | 6% | 5% | -1% | 40µM*
COc1cc(C2(c3ccc(O)c(OC)c3)C(=O)Nc3c(C)cc(Br)cc32)ccc1O | 2.5µM* | x | 11% | -1% | -2%
COc1ccc(Br)cc1C1CC(=O)N2CN(Cc3ccccc3)CSC2=C1C#N (stereo unspecified) | 0% | 1% | 0% | -6% | 71µM*
Cc1ccn2c(NC3CCCC3)c(-c3ccsc3)nc2c1 | 7.1µM* | 0% | 0% | -1% | 9%
Cc1ccccc1-c1cc2nc(NCc3ccc(N(C)C)cc3)n(C)c(=O)c2s1 | 21% | x | x | x | x
Cc1ccccc1Cn1cnc2c(nnn2Cc2ccc(F)cc2)c1=O | 7% | 1% | -7% | -9% | 89µM*
O=C1c2ccccc2C(=O)N1c1cncc2ccccc12 | x | x | 0% | x | x
NC(=O)c1c(NC(=O)c2cc(-c3ccc(F)cc3)on2)sc2c1CCCC2 | -7% | x | -1% | -9% | 56µM*
SMILES | GLS inhibitor | Tb PFK block | Pin1 inhibitor | Tb PGK inh | VDR inhibitor
CC(C)(C)Cc1nnc(NC(=O)c2ccc3c(c2)OCO3)s1 | u | u | 0% | -7% | u
Cc1ccc(-n2nnnc2-c2ccccc2)cc1 | -20% | 0% | -2% | 0% | -10%
O=C(CBr)c1ccc([N+](=O)[O-])c(CS(=O)(=O)c2ccc(Cl)cc2)c1 | -6% | 0% | 1% | -6% | 35µM*
Cc1ccccc1OCC(=O)N/N=C/c1ccncc1 | 3% | -6% | -7% | i | -4%
C/C(=N\Nc1ccc(C(=O)c2c(C)cc3ccccn23)cc1[N+](=O)[O-])c1ccc(O)cc1 | 3% | 1% | 4% | 5% | -13%
NC(=O)c1c(NC(=O)C2CC=CCC2C(=O)O)sc2c1CCCCC2 (stereo unspecified) | -23% | u | u | u | 71µM*
CC1=NN(c2cccc(C(=O)O)c2)C(=O)/C1=C\C=C\c1ccco1 | 92% | 21µM* | x | 4µM* | u
CCn1nccc1C(=O)Nc1ccc(C(=O)OC(C)C)cc1 | 3% | -2% | -2% | -8% | -8%
COc1ccc(Br)cc1/C=N/N1C(=O)CSC1=S | 20µM* | 0% | 40% | 7% | 5%
CC(C)c1ccc(NC(=O)C2CCCN2S(=O)(=O)c2ccc3nc(-c4ccccc4)[nH]c3c2)cc1 (stereo unspecified) | 8% | x | 13% | -10% | 16%
CC1CCN(S(=O)(=O)N2CCCC(C(=O)NCc3ccc(F)cc3)C2)CC1 (stereo unspecified) | 11% | 1% | u | -1% | 79µM*
Cc1cccc(N2C(=O)CC(SC(=Nc3ccccc3)Nc3ccccc3)C2=O)c1 (stereo unspecified) | 4% | -2% | 3% | 0% | 8%
CCN1CCN(C(=O)N[C@@H](C(=O)N[C@@H]2C(=O)N3[C@@H]2SC(C)(C)[C@@H]3C(=O)O)c2ccccc2)C(=O)C1=O | x | -4% | x | x | x
O=C(CCN1CCCCC1)c1ccc2c(c1)OCO2 | 0% | -24% | 0% | 0% | 45µM*
COc1ccccc1C(=O)O/N=C(\N)c1ccccn1 | 0% | -29% | 1% | -13% | -3%
S=c1ccss1 | x | x | x | x | 20µM*
COc1ccccc1N1CCN(C(=O)c2cnc(N3CCCCC3)c3ccccc23)CC1 | 6% | x | -14% | 2% | 2%
NC(=O)c1c(NC(=O)CCCn2cnc([N+](=O)[O-])n2)sc2c1CCCC2 | -13% | -8% | 1% | i | 45µM*
CC1Cc2ccccc2N1C(=O)CN1CCN(S(=O)(=O)c2ccc3c(c2)OCCCO3)CC1 (stereo unspecified) | 0% | x | x | 1% | x
O=C(/C(=C/c1ccccc1)n1cncn1)c1ccc(Cl)cc1Cl | 12% | -1% | -2% | -10% | 20µM*
Cc1c(N2C(=O)/C(=C/C3CC=CCC3)SC2=S)c(=O)n(-c2ccccc2)n1C (stereo unspecified) | -8% | -3% | u | 3% | u
Cc1cc(C)nc(/N=C2\NC(=O)CC(C(=O)O)N2c2ccc(C)c(C)c2)n1 (stereo unspecified) | 2% | 5% | 3% | -10% | 50µM*
CCc1ccc(NCc2cc3cc4c(cc3n(CC(=O)Nc3ccc(Cl)cc3)c2=O)OCO4)cc1 | 13µM* | x | u | -7% | 5%
COc1ccc(-c2nc3ccccc3c(=O)n2NC(=S)N(C)C)cc1 | 1% | -15% | 3% | 10% | 35µM*
